Structures can show the parent of a compound that is named as a salt.
system: Saccharomyces cerevisiae BY4741 SeMeCo community; experiment: z-score of subpopulation abundance vs DMSO median, subpopulation auxotrophic for U; higher = larger share of this subpopulation than in DMSO controls; conditions: 10 µM; 24 h; SM minimal medium; subpopulation (auxotrophy): U
Experimental: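 Fluorescent four-plasmid SeMeCo (self-establishing metabolically cooperating S. cerevisiae BY4741 community; plasmids pH-mRuby2, pL-mWasabi, pU-eCFP, pM-TagRFP657) was grown 24 h in minimal SM medium with each Selleck FDA-approved drug at 10 µM in 384-well plates. Cells were fixed and imaged by high-content confocal microscopy. For each auxotrophic subpopulation (and the prototroph), a z-score gives the deviation from the DMSO vehicle-control population median.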

Going from `Nc1ccncc1` [4-Aminopyridine] to `O=c1cccc2n1C[C@@H]1CNC[C@H]2C1` [Cytisine], the “z-score of subpopulation abundance” value rises from -0.8 to -0.25.

Compared with `CN(C)[C@@H]1C(=O)C(C(N)=O)=C(O)[C@@]2(O)C(=O)C3=C(O)c4c(O)cccc4[C@@](C)(O)[C@H]3C[C@@H]12` [Tetracycline HCl], `CN(C)[C@@H]1C(=O)C(C(N)=O)=C(O)[C@@]2(O)C(=O)C3=C(O)c4c(O)cccc4[C@@](C)(O)[C@H]3[C@H](O)[C@@H]12` [Oxytetracycline (Terramycin)] is lower in “z-score of subpopulation abundance” value: 0.13 for the first, 0.03 for the second.

Going from `C[N+]12CCC(CC1)C(OC(=O)C(O)(c1ccccc1)c1ccccc1)C2` (centres undefined) [Clidinium Bromide] to `O=C(O[C@H]1C[C@H]2CC[C@@H](C1)[N+]21CCCC1)C(O)(c1ccccc1)c1ccccc1` [Trospium chloride], the “z-score of subpopulation abundance” value falls from 0.71 to -0.17.

Compared with `CN[C@@H]1[C@@H](O)[C@@H](O[C@@H]2[C@@H](O)[C@H](O[C@H]3O[C@H](CN)CC[C@H]3N)[C@@H](N)C[C@H]2N)OC[C@]1(C)O.CN[C@@H]1[C@@H](O)[C@@H](O[C@@H]2[C@@H](O)[C@H](O[C@H]3O[C@H]([C@@H](C)N)CC[C@H]3N)[C@@H](N)C[C@H]2N)OC[C@]1(C)O.CN[C@@H]1[C@@H](O)[C@@H](O[C@@H]2[C@@H](O)[C@H](O[C@H]3O[C@H]([C@@H](C)NC)CC[C@H]3N)[C@@H](N)C[C@H]2N)OC[C@]1(C)O` [Gentamicin Sulfate], `C[C@@H]1O[C@@H](O[C@H]2C[C@@H](O)[C@]3(CO)[C@H]4[C@H](O)C[C@]5(C)[C@@H](C6=CC(=O)OC6)CC[C@]5(O)[C@@H]4CC[C@]3(O)C2)[C@H](O)[C@H](O)[C@H]1O` [Ouabain] is higher in “z-score of subpopulation abundance” value: 0.09 for the first, 0.18 for the second.

Going from `CC1(C)SC2C(N)C(=O)N2C1C(=O)O` (centres undefined) [6-Aminopenicillanic acid] to `CC(=O)OCC1=C(C(=O)O)N2C(=O)C(N)C2SC1` (centres undefined) [7-Aminocephalosporanic acid], the “z-score of subpopulation abundance” value rises from 0.1 to 0.52.

First: CN1c2ccccc2C(NCCCCCCC(=O)O)c2ccc(Cl)cc2S1(=O)=O (centres undefined) [Tianeptine sodium]
Second: O=c1[nH]c2ccccc2n1CCCN1CCC(n2c(=O)[nH]c3cc(Cl)ccc32)CC1 [Domperidone]
The “z-score of subpopulation abundance” value of the first is lower: -0.4 for the first, 0.4 for the second.

First: CN(C)C(=O)Oc1cccc([N+](C)(C)C)c1 [Neostigmine Bromide]
Second: CN(C)C(=O)Oc1ccc[n+](C)c1 [Pyridostigmine Bromide]
The “z-score of subpopulation abundance” value of the first is lower: -0.26 for the first, 0.29 for the second.

First: Nc1nc(N)nc(NC2CC2)n1 [Cyromazine]
Second: COc1ccc2c3c([nH]c2c1)C(C)=NCC3 [Harmaline]
The “z-score of subpopulation abundance” value of the first is higher: 0.89 for the first, -8.11 for the second.

First: C=CCN1C[C@H](C(=O)N(CCCN(C)C)C(=O)NCC)C[C@@H]2c3cccc4[nH]cc(c34)C[C@H]21 [Cabergoline]
Second: CCC1=C[C@H]2CN3CCc4c([nH]c5ccccc45)[C@](C(=O)OC)(C2)[C@H]13 [Catharanthine]
The “z-score of subpopulation abundance” value of the first is higher: 1.05 for the first, 0.69 for the second.

First: CCOC(=O)Nc1ccc(NCc2ccc(F)cc2)cc1N [Retigabine]
Second: O=C(O[C@H]1C[N+]2(CCCOc3ccccc3)CCC1CC2)C(O)(c1cccs1)c1cccs1 [Aclidinium Bromide]
The “z-score of subpopulation abundance” value of the first is lower: -0.91 for the first, 0.94 for the second.

Compared with `N#Cc1nn(-c2c(Cl)cc(C(F)(F)F)cc2Cl)c(N)c1[S+]([O-])C(F)(F)F` (centres undefined) [Fipronil], `CCOC(=O)Nc1ccc(NCc2ccc(F)cc2)cc1N` [Retigabine 2HCl] is lower in “z-score of subpopulation abundance” value: -0.36 for the first, -0.66 for the second.

Compared with `C[N+](C)(C)CCCCCCCCCC[N+](C)(C)C` [Decamethonium Bromide], `CCCCCCCCCCCCCCCC[n+]1ccccc1` [Cetylpyridinium Chloride] is higher in “z-score of subpopulation abundance” value: 0.01 for the first, 1.27 for the second.

Compared with `C=C(C)[C@H]1Cc2c(ccc3c2O[C@@H]2COc4cc(OC)c(OC)cc4[C@@H]2C3=O)O1` [Rotenone (Barbasco)], `COc1cc2c(cc1OC)C1CC(=O)C(CC(C)C)CN1CC2` (centres undefined) [Tetrabenazine (Xenazine)] is lower in “z-score of subpopulation abundance” value: -0.02 for the first, -1.18 for the second.

First: C[C@H]1O[C@H](O[C@H]2[C@H](O)[C@@H](O)[C@@H](O)[C@H](O)[C@@H]2O)[C@@H](N)C[C@@H]1NC(=N)C(=O)O [Kasugamycin hydrochloride]
Second: CN1[C@@H]2CC[C@H]1C[C@@H](OC(=O)C(CO)c1ccccc1)C2 (some centres undefined) [Atropine sulfate monohydrate]
The “z-score of subpopulation abundance” value of the first is lower: -0.23 for the first, 0.96 for the second.

Compared with `C[C@@H]1CC[C@H]2[C@@H](C)C(=O)O[C@@H]3O[C@@]4(C)CC[C@@H]1[C@]32OO4` [Artemisinin], `CN(C)[C@@H]1C(=O)C(C(N)=O)=C(O)[C@@]2(O)C(=O)C3=C(O)c4c(O)cccc4[C@@](C)(O)[C@H]3[C@H](O)[C@@H]12` [Oxytetracycline Dihydrate] is lower in “z-score of subpopulation abundance” value: 0.61 for the first, 0.11 for the second.

Compared with `C=C[C@H]1CN2CC[C@H]1C[C@H]2[C@H](O)c1ccnc2ccccc12` [Cinchonidine], `Cn1cc(C2=C(c3cn(C4CCN(Cc5ccccn5)CC4)c4ccccc34)C(=O)NC2=O)c2ccccc21` is higher in “z-score of subpopulation abundance” value: 0.59 for the first, 1.48 for the second.

Compared with `NC(=O)CN1CCCC1=O` [Piracetam], `CC[C@@H](C(N)=O)N1CCCC1=O` [Levetiracetam] is higher in “z-score of subpopulation abundance” value: -0.08 for the first, 0 for the second.

Reference: the supplement of paper PMC8975748
